# According to PubChem BioAssay AID651815 (National Center for Advancing Translational Sciences (NCATS), 2012):
# Among all 2,100 compounds or so, about 1,100 (52%) were called active. Another 29% or so got no clear call; they are omitted. The set was probably picked from earlier hits. This is one part of the list. Values without a mark were called inactive. Calls follow the shape of the dose curve; as a rule, active = well fitted inhibition curve with a large enough effect; inconclusive = small, poorly fitted or top-dose-only effect; inactive = no such curve, though single readings can be large or run the other way.
# Molecular target: DNA dC->dU-editing enzyme APOBEC-3F (Homo sapiens) (UniProt Q8IUX4)
# Sequence (Q8IUX4 whole entry, looked up): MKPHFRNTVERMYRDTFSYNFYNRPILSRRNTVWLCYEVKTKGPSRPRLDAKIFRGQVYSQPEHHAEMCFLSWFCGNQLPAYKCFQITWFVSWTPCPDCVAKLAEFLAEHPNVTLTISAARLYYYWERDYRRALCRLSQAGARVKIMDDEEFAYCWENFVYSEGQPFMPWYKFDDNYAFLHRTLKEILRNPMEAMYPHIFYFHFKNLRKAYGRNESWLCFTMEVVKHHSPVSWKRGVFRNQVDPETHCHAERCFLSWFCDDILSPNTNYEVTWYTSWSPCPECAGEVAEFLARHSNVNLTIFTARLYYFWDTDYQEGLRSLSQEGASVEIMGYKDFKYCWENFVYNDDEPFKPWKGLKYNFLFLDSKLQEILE
# Assay: qHTS for inhibitors of Vif-A3F interactions: Cherry picks counterscreen; also: nearly all actives have a fitted effect of over 65% in size
# Settings: HeLa A3F-eYFP/Vif cells, eYFP fluorescence, 24 h; series mostly up to 46.1 µM; activity, negative = inhibitor: at the top concentration
# In short: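 Rescue of Vif-driven A3F-eYFP degradation read as cellular eYFP fluorescence after 24 h compound exposure (several concentrations) in stable HeLa cells; MG132 (2 mM stock) as positive control.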
# % is scaled to controls: 0 for no effect and ±100 for the full control effect; potency is read from the fitted curve at half-maximal effect.
Compound,Potency,"activity, negative = inhibitor"
Nc1nonc1-c1nc2ccccc2n1Cc1ccc(F)cc1,8.86 µM (active),–
CC(/C=N/NC(=O)c1cccc(F)c1)=C\c1ccccc1,12.5 µM (active),–
CCOC(=O)c1ccc(NC(=S)NC(=O)C2CCCC2)cc1,–,-5.14%
CCOC(=O)c1c(-c2ccc(OC)cc2)csc1/N=C/C1C(=O)CCCC1=O,–,-17.2%
CCCn1nnc(NC(=S)NC(=O)c2ccccc2OC)n1,–,1.76%
C/C(CCc1ccc2c(c1)OCO2)=N\NC(=S)NC(C)C,–,12.8%
O=[N+]([O-])c1ccc(N2CCN(Cc3ccccc3)CC2)c2c1no[n+]2[O-],15.8 µM (active),–
Cc1cccc(C)c1Nc1nc2ccccc2nc1NS(=O)(=O)c1ccccc1,23.1 µM (active),–
COc1ccccc1/C=N/NC(=O)c1cc2c(OC)c(OC)ccc2[nH]1,9.94 µM (active),–
COc1ccc2c(Cl)c(C(=O)N/N=C3\CCCC(=O)C3)sc2c1,17.7 µM (active),–
COC(=O)c1sc(N)c(C(=O)OC)c1COC(=O)c1c(C)noc1C,4.44 µM (active),–
COc1ccccc1Nc1nnc(SCC2CCCCO2)s1 (stereo unspecified),14 µM (active),–
CCC(=O)NC(=S)Nc1cccc(Cl)c1N1CCCC1,–,-20.3%
O=C(Nc1ccccc1-c1nc2ccccc2[nH]1)c1ccc(N2C(=O)CCC2=O)cc1,16.4 µM (active),–
O=c1[nH]c2ccccc2nc1/C=C(\O)c1cccs1,16.4 µM (active),–
CCN1CCN(c2c(/C=C3\SC(=S)N(Cc4ccco4)C3=O)c(C)c(C#N)c(=O)n2C)CC1,14.6 µM (active),–
Cc1c(Cl)cccc1-c1ccc(/C=C(\C#N)c2nc3ccccc3[nH]2)o1,16.4 µM (active),–
CN(C)c1ccc(C=C2SC(=S)N(Cc3ccco3)C2=O)cc1,3.96 µM (active),–
CC1Sc2ccc(C(=O)NCc3ccccn3)cc2NC1=O (stereo unspecified),–,-1.52%
Cc1ccc2nc(/C(C#N)=C/c3ccc(-c4cccc(Cl)c4)o3)[nH]c2c1,8.2 µM (active),–
CC(=O)Nc1ccc(-c2ccnc3c2CC(C(=O)NCc2ccccc2)O3)cc1 (stereo unspecified),1.12 µM (active),–
C(=C\c1c[nH]c2ccccc12)/c1nccc2ccccc12,18.4 µM (active),–
O=C(c1ccc(CS(=O)c2ccccc2Cl)o1)N1CCN(c2ccccc2F)CC1 (stereo unspecified),1.84 µM (active),–

Compound,Potency,"activity, negative = inhibitor"
Cc1ccccc1NC(=O)CSC1=C(C#N)C(c2ccsc2)CC(=O)N1 (stereo unspecified),–,-26.6% [at 36.9 µM]
CCOc1cc(C#N)c(NC(=O)c2cccnc2)cc1OCC,3.53 µM (active),–
CCCCN1C(=O)/C(=C/C=C2\Oc3ccccc3N2CC)SC1=S,–,-0.0599% [at 36.9 µM]
COc1cccc(Cn2c(-c3nonc3N)nc3ccccc32)c1,1.58 µM (active),–
CCc1ccc2nc(SCC(=O)Nc3ccccc3N3CCOCC3)c(C#N)cc2c1,2.59 µM (active),–
Fc1ccccc1Nc1nc2ccccc2n2nnnc12,14.6 µM (active),–
CCC(C)[C@H](NC(=O)N1CC(=O)Nc2ccccc21)C(=O)Nc1ccccc1C (stereo partly specified),15.8 µM (active),–
S=C(Nc1cccc2ccccc12)NN1CCCCCC1,–,-1.64%
CCn1c(CNC(=O)C23CC4CC(CC(C4)C2)C3)nnc1SCC(=O)Nc1ccc(OC)cc1,–,0.0525%
c1ccc(-c2cnn3c(-c4ccccc4)c(-c4ccccc4)nc3n2)cc1,0.461 µM (active),–
Cc1nnc(N2C(=O)c3cccc4c([N+](=O)[O-])ccc(c34)C2=O)s1,20.6 µM (active),–
COc1ccc(C2C(C#N)=C(N)Oc3cc(N)ccc32)cc1OC (stereo unspecified),12.5 µM (active),–
Cc1ccc(NC(=O)C(=Cc2ccc(C(=O)O)cc2)C(=O)Nc2ccc(C)cc2C)c(C)c1,3.53 µM (active),–
CC(C)c1ccc(NC(=O)Nc2cnccn2)cc1,17.7 µM (active),–
COc1ccccc1-c1cc(-c2ccccc2)nc(SC(C(N)=O)c2ccccc2)c1C#N (stereo unspecified),17.7 µM (active),–
Nc1c(C(=O)Nc2ccc(S(=O)(=O)N3CCCC3)cc2)sc2nc3ccc(OC(F)(F)F)cc3cc12,23.1 µM (active),–
Cc1cc(/C=C2\NC(=S)N(C)C2=O)ccc1N1CCCC1,2.5 µM (active),–
CCC1=Nc2cc(C(=O)NCc3cccnc3)ccc2Sc2ccc(C)cc21,5.59 µM (active),–
Cc1cccc(NC(=O)/C=C/c2ccc([N+](=O)[O-])s2)c1,7.31 µM (active),–
COc1ccccc1NC1=NC(c2ccc(Cl)cc2)N=C(N)N1 (stereo unspecified),12.5 µM (active),–
COc1ccc(Nc2nc3cc(C)ccc3cc2C#N)cc1,14.6 µM (active),–
CCCN(C(=O)CSc1n[nH]c(-c2ccc(OC)cc2)n1)c1c(N)n(Cc2ccccc2)c(=O)[nH]c1=O,–,-7.52%
COc1ccc2cc(-c3nc(Cl)c4c5c(sc4n3)CC(C)CC5)c(=O)oc2c1 (stereo unspecified),20.6 µM (active),–

Compound,Potency,"activity, negative = inhibitor"
COc1cc2c3nnc(-c4ccccc4)c-3cn(Cc3ccccc3F)c2cc1OC,3.66 µM (active),–
CC(NC(=O)/C(C#N)=C/c1ccc([N+](=O)[O-])o1)c1ccccc1 (stereo unspecified),18.4 µM (active),–
Nc1c(C(=O)Nc2nc3ccccc3s2)sc2nc(-c3cccs3)ccc12,18.4 µM (active),–
O=C(CSc1n[nH]c(-c2ccccn2)n1)Nc1ccc(Cl)cc1,–,28.8%
N=C1/C(=C\c2coc3ccccc3c2=O)C(=O)N=C2SC(c3ccncc3)=NN12,20.6 µM (active),–
COc1cc2cc(-c3ccc(OC)c(OC)c3C)nc(N)c2cc1OC,1.77 µM (active),–
CC(=O)Nc1ccc(S(=O)(=O)Nc2nc3ccccc3nc2Sc2nncn2C)cc1,16.4 µM (active),–
CCN(CC)c1ccc(/C=c2/sc3nnc(-c4ccccc4C)n3c2=O)cc1,16.4 µM (active),–
Cc1ccc(CNC(=O)Cc2ccc(-n3cccc3)cc2)cc1,3.53 µM (active),–
CN(C)c1ccc(/C=C/c2ccnc3ccccc23)cc1C=O,6.51 µM (active),–
O=C(CSc1nc2ccc(Nc3nc(N4CCOCC4)nc(N4CCOCC4)n3)cc2s1)Nc1ccccc1F,20.6 µM (active),–
COc1cc(C2Sc3ccccc3NC3=C2C(=O)OC3)cc(OC)c1OC (stereo unspecified),17.7 µM (active),–
CN(C)c1ccc(/C=C(\C#N)C(=O)Nc2nc3c(s2)CCN(Cc2ccccc2)C3)cc1,0.396 µM (active),–
CN(C)c1ccc(/C=C2/C[N+](C)(C)C/C(=C/c3ccc(N(C)C)cc3)C2=O)cc1,7.31 µM (active),–
CCOC(=O)c1c(C)nc2sc(C(=O)Nc3ccc(OC)cc3)c(N)c2c1-c1ccc(OC)cc1,2.8 µM (active),–
O=C(NCC1CCCO1)c1nn2c(C(F)(F)F)cc(-c3cc(Br)cs3)nc2c1Br (stereo unspecified),11.6 µM (active),–
O=C(O)c1ccccc1/C=N/Nc1ccc(S(=O)(=O)N2CCOCC2)cc1[N+](=O)[O-],–,-5.64% [at 36.9 µM]
Cc1ccc(NC(=O)c2ccc(NCC3CCCO3)c([N+](=O)[O-])c2)cc1Cl (stereo unspecified),20.6 µM (active),–
CN1/C(=C/C=C(C#N)C#N)C(C)(C)c2ccccc21,2.91 µM (active),–
O=C(N=c1ccn(-c2nc3ccccc3nc2NS(=O)(=O)c2ccc(Cl)cc2)cc1)c1cccs1,16.4 µM (active),–
CC(C)n1c(O)c(N=Nc2ccc(Cl)nn2)c2ccccc21,18.4 µM (active),–
CCOC(=O)/C=c1/s/c(=C/c2ccc3cc(OC)ccc3c2)c(=O)n1CC(=O)NCC1CCCO1 (stereo unspecified),18.4 µM (active),–
COc1ccc(Cl)cc1NC(=O)CSc1nc2c([nH]c3ccccc32)c(=O)n1-c1ccccc1,25.9 µM (active),–

Compound,Potency,"activity, negative = inhibitor"
CC1(C)Cc2nc3sc4c(=O)n(CC(=O)NCc5ccccc5)cnc4c3cc2CO1,2.23 µM (active),–
Cc1cc2cc(C#N)c(SCC(=O)Nc3nonc3C)nc2cc1C,23.1 µM (active),–
N#Cc1c(-c2ccc(F)cc2)c(-c2ccc(F)cc2)nn(CCO)c1=O,4.44 µM (active),–
O=c1[nH]c2cc(Br)cnc2nc1/C=C(\O)c1ccc(F)cc1,18.4 µM (active),–
CCOC(=O)N1CCN(/C=C(\C#N)c2nc3ccccc3s2)CC1,18.4 µM (active),–
N#CC1=C(N)Oc2cc(N)ccc2C1c1cccc(Br)c1 (stereo unspecified),1.98 µM (active),–
COc1ccccc1NS(=O)(=O)c1cc([N+](=O)[O-])ccc1N/N=C/c1sc(N2CCOCC2)nc1-c1ccccc1,1.46 µM (active),–
Cc1nonc1NC(=O)CSc1nc2c(C)cccc2cc1C#N,16.4 µM (active),–
O=C(Nc1ccc([N+](=O)[O-])cc1)C(Cc1ccccc1)N1C(=O)c2cccc3cccc(c23)C1=O (stereo unspecified),15.8 µM (active),–
COc1ccc(OC)c(NC(=O)c2cc(-c3cc(C)cc(C)c3O)n[nH]2)c1,–,-0.959%
Cc1ccc(C)c(N2CCN(C(=O)c3cccn4c(=O)c5sccc5nc34)CC2)c1,15.8 µM (active),–
Cc1ccc(S(=O)(=O)N2CCCCC2CCNC(=O)C(=O)NCc2ccco2)cc1 (stereo unspecified),14 µM (active),–
CN1C(=O)/C(=C/c2ccccc2OCc2ccc(F)cc2)N(C)C1=S,–,-14.7%
O=c1[nH]c(-c2cccnc2)nc2sc(-c3ccccc3)cc12,4.44 µM (active),–
COc1ccc(C(=O)/C=C/Nc2ccc([N+](=O)[O-])cc2C)c(OC)c1,18.4 µM (active),–
COCCCNC(=S)N/N=C/c1ccc(OC)cc1,–,-7.86%
CC(=O)Nc1ccc(-c2ccnc3c2CC(C(=O)Nc2cccc(N(C)C)c2)O3)cc1 (stereo unspecified),12.5 µM (active),–
CCCCN(CCCC)c1ccc(/C=C/c2ccnc3ccccc23)cc1,23.1 µM (active),–
Cc1ccc(C(=O)NN(C)c2nc3ccccc3nc2C(F)(F)F)cc1,2.8 µM (active),–
CCOC(=O)N1CCN(c2c(NCc3ccc(F)cc3)c(=O)c2=O)CC1,17.7 µM (active),–
Cc1cc2nc(SCCOC(=O)Nc3cccc(Cl)c3)nc(C)c2cc1C,–,-6.26%
CCOC(=O)c1c(-c2ccc(C)cc2)csc1NC(=O)/C(C#N)=C/c1ccc(O)c(OC)c1,–,16.7% [at 36.9 µM]
